Measurements as given in PubChem BioAssay (NCI).
The panel holds about 79,000 compounds, 15% with a hit somewhere; the sample as a whole holds those more often. Cut-off read from the data, not from the text of the source: active = growth inhibition above about 70%; inactive = the rest.

What was measured:
[1] = NCI Yeast Anticancer Drug Screen. Data for the rad50 strain (AID 155);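 note: 0% = growth of vehicle-only cultures of the same strain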; settings: S. cerevisiae rad50 strain growth inhibition; at 50.0 µM; stronger effect = higher value
Outline: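 Yeast carrying a defined DNA repair defect were exposed to test compounds, and growth was compared with vehicle-treated controls to give percent inhibition.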

[2] = NCI Yeast Anticancer Drug Screen. Data for the mec2-1 strain (AID 157); settings: S. cerevisiae mec2-1 strain, at 50.0 µM, stronger effect = higher value
Outline: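 Compounds were applied to mec2-1 yeast cells. Their growth was then compared with that of vehicle-treated cultures to give growth inhibition.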

[3] = NCI Yeast Anticancer Drug Screen. Data for the sgs1 mgt1 strain (AID 161);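 note: 0% = growth of cultures given vehicle only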; settings: S. cerevisiae sgs1 mgt1 strain, at 50.0 µM, stronger effect = higher value
Outline: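 Percent growth inhibition was derived by comparing compound-exposed mutant yeast with vehicle-exposed cultures. The strain carries alterations in DNA damage repair.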

[4] = NCI Yeast Anticancer Drug Screen. Data for the cln2 rad14 strain (AID 165);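 note: 0% = growth equal to vehicle treated cultures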; settings: S. cerevisiae cln2 rad14 strain, at 50.0 µM, stronger effect = higher value
Outline: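 Strain: cln2 rad14 yeast, altered in cell cycle control and DNA damage repair. Read-out: growth inhibition vs vehicle.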

[5] = NCI Yeast Anticancer Drug Screen. Data for the bub3 strain (AID 167); settings: S. cerevisiae bub3 mutant strain, at 50.0 µM, stronger effect = higher value
Outline: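 Compounds were applied to a genetically altered yeast strain carrying a cell-cycle control defect. Growth inhibition was scored against vehicle-treated controls.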

[6] = NCI Yeast Anticancer Drug Screen. Data for the mlh1 rad18 strain (AID 175); settings: S. cerevisiae mlh1 rad18 strain growth inhibition; at 50.0 µM; stronger effect = higher value
Outline: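 A repair-deficient yeast strain is exposed to test compound, and growth is scored relative to vehicle-treated controls.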

Measured: growth inhibition

CC(C(=O)O)C1Nc2ccccc2NC1=O (stereo not given)
inactive: [1] 13.4% | [2] 28.6% | [3] 7.05% | [4] -12.4% | [5] -18.7% | [6] 0.3%

CS(=O)(=O)NCCBr
inactive: [1] -10.4% | [2] -3.5% | [3] 5.9% | [4] -22.4% | [5] -32% | [6] -10.9%

N#CC1(c2nc3ccccc3o2)C(=O)C(=O)N(C2C3CC4CC(C3)CC2C4)C(=O)C1=O (stereo not given)
inactive: [1] -8.65% | [2] 6.05% | [3] -39.1% | [4] 16.2% | [5] -5.75% | [6] -9.35%

CC(C)c1cccc(C(C)C)c1NC(=O)OC1CCCCC1
inactive: [1] -11.7% | [2] -22.8% | [3] 8.2% | [4] 20.2% | [5] -1.6% | [6] -2.85%

CC1(C)C(=O)OC(n2ccc(=O)[nH]c2=O)C1=O (stereo not given)
inactive: [1] 7.15% | [2] -11.2% | [3] -7.75% | [4] -43.9% | [5] -10.8% | [6] 12.7%

C/C(=C/C(=O)Nc1ccc2ccccc2c1)Nc1ccc2ccccc2c1
inactive: [1] -5.4% | [2] 6.65% | [3] 5.9% | [4] -8.95% | [5] 10.4% | [6] -15.1%

N#CCCN(CCC#N)c1ccc(/C=C2\N=C(COc3ccc(Cl)cc3Cl)OC2=O)cc1
inactive: [1] -12.9% | [2] -10% | [3] -14.8% | [4] 0.7% | [5] 6.8% | [6] -4.3%

CCN1C(=O)c2ccccc2C1=O
inactive: [1] 11.8% | [2] -9.85% | [3] -5.25% | [4] -16.9% | [5] 5.95% | [6] 24.1%

O=C1c2ccccc2C(=O)N1CC#CCN1C(=O)c2ccccc2C1=O
inactive: [1] -6.95% | [2] -31.8% | [3] 19.6% | [4] -5.05% | [5] -2.65% | [6] -5.75%

Cc1nn(C(=O)c2ccncc2)c2c1C(c1cccc([N+](=O)[O-])c1)SC(N)=N2 (stereo not given)
inactive: [1] -55.5% | [2] -45.6% | [3] -32.2% | [4] 2.1% | [5] -10.6% | [6] -28.2%

Cc1cnc2ccccc2c1
inactive: [1] -12.2% | [2] -2.15% | [3] -5.45% | [4] 4.35% | [5] 0.45% | [6] 2.8%

Cc1cc(S(=O)(=O)Nc2n[nH]c(Nc3ccc4ccccc4c3)n2)c(S)cc1Cl
inactive: [1] 34.2% | [2] 5.85% | [3] 29.2% | [4] 36.5% | [5] 35.9% | [6] 39.9%

N#Cc1cccc(C2SCc3nc4ccccc4n32)c1 (stereo not given)
inactive: [1] -1.1% | [2] -8.9% | [3] 25.9% | [4] 23.1% | [5] 4.8% | [6] 18.1%

COC1CC(NC(C)=O)C(OC(C)=O)C(C)O1 (stereo not given)
inactive: [1] -1.5% | [2] -9.6% | [3] -5.65% | [4] -29.2% | [5] -7.55% | [6] -1.4%

CCCC(=O)Oc1ccc(Br)cc1
inactive: [1] 6.6% | [2] -22.4% | [3] -5.25% | [4] 12.8% | [5] -17.9% | [6] 20.9%

[N-]=[N+]=Nc1cc(=O)n(-c2ccccc2)c2ccccc12
inactive: [1] -17.2% | [2] -22.7% | [3] -24.6% | [4] -2.8% | [5] -3.75% | [6] -22.3%

COC(=O)c1ccccc1CC1Cc2c(C)ccc(C)c2C1=O (stereo not given)
inactive: [1] -3.9% | [2] 3.1% | [3] 0.15% | [4] 3.45% | [5] 0.55% | [6] 17.8%

NC(=O)CNC(=O)CN1C(=O)c2ccccc2C1=O
inactive: [1] 9.05% | [2] -14.6% | [3] -13.1% | [4] 8.65% | [5] 2.1% | [6] -4.2%

CC(C)=C1C2CCC1[C@H](COS(C)(=O)=O)[C@@H]2COS(C)(=O)=O
inactive: [1] -6.7% | [2] 6.5% | [3] 4.45% | [4] 16.9% | [5] 11.1% | [6] -11.2%

CC(/C=N/NC1=NCCCN1)=N\NC1=NCCCN1
inactive: [1] -7.05% | [2] -8.75% | [3] -14.3% | [4] 8.25% | [5] 2.9% | [6] -12.2%
